FBPA coupling cs = qHTS Assay for Inhibitors of Fructose-1,6-bisphosphate Aldolase from Giardia Lamblia: Coupling assay counterscreen; coupling enzyme system counterscreen, AmpLite Red fluorescence; activity change, negative = inhibition, % at 58.2 µM, hits read low; 0.67% of 290,000 active; AID 2472, 2010; in the data active = activity change below about -30%
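Compounds tested against the coupling enzymes alone at 57.5 uM final; readout was AmpLite Red fluorescence (525/598 nm) after 20 min at RT.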
Tau ThT inhib = qHTS for Inhibitors of Tau Fibril Formation, Thioflavin T Binding; Microtubule-associated protein tau (Homo sapiens), P10636; recombinant tau K18 P301L, heparin-induced fibrillization, ThT fluorescence; Potency, µM (titrated, usually from 57.4 µM), actives largely listed as inhibitors; 2.1% of 270,000 active; AID 1460, 2008; also: nearly all actives have a fitted effect of over 55% in size
Target sequence (P10636 561-689 P618L limits assumed): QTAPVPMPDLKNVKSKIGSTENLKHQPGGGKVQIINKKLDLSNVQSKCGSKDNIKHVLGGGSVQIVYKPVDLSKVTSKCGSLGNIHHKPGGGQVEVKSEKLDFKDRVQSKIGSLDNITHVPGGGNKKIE
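Heparin-induced (20 uM) aggregation of recombinant human K18 P301L tau, 15 uM unlabeled with 0.24 uM labeled, pH 7 acetate buffer, 6 hr at 37 C with compound. Fibrils quantified by 30 uM ThT fluorescence after 1 hr ambient incubation.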
Tau fluor counter = Counterscreen qHTS for Inhibitors of Tau Fibril Formation, Fluorescence Polarization. 0.93% of 280,000 active. tau K18 P301L (four-repeat tau fragment) Alexa594 fluorescence, heparin fibrillization. Potency, µM (series often up to 57.7 µM); also: nearly all actives have a fitted effect of over 55% in size
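Human K18 P301L tau (15 uM unlabeled plus 0.24 uM Alexa 594-labeled, final) in 100 mM sodium acetate pH 7 was mixed with compound and 20 uM heparin and incubated 6 hr at 37 C.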
Sfp PPTase inh = qHTS Assay for Inhibitors of Bacillus subtilis Sfp phosphopantetheinyl transferase (PPTase). 4'-phosphopantetheinyl transferase ffp (Bacillus subtilis), Q9F4F7. Biochemical Sfp PPTase activity, qHTS. Potency, µM, hits mostly inhibitors. 3.5% of 310,000 active;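 also: the enzyme is Sfp with the accession as filed and its product quenches rhodamine fluorescence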
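Reaction rates are the 30-min fluorescence difference (ex 525, em 598 nm) in wells containing 15 nM Sfp, 5 uM rhodamine-CoA and 12.5 uM BHQ-2-YbbR at pH 7.6 with 10 mM MgCl2.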
Tau fibril FP = qHTS for Inhibitors of Tau Fibril Formation, Fluorescence Polarization; Potency, µM (highest dose often 57.7 µM), usual class: inhibitors; K18 P301L tau heparin fibrillization, Alexa594 FP, 6 h; AID 1468, 2008; 0.39% of 280,000 active; also: nearly all actives have a fitted effect of over 55% in size
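Recombinant K18 P301L […], labeled with Alexa 594 at 0.24 uM over 15 uM unlabeled; heparin inducer 20 uM final; 37 C, 6 hr; FP endpoint.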
Numbers stand for hits; . = inactive; ? = inconclusive; / = no result shown; [ ] = remark or other dose. Rows were chosen to be rich in hits. Some 5.2% of all compounds tested hit in one or more screens of this group. Unless noted, calls follow the shape of the dose curve; as a rule, active = well fitted curve in the direction sought with a large enough effect; inconclusive = small, poorly fitted or top-dose-only effect, or another doubt; inactive = no such curve, though single readings can be large; an effect the other way counts as inactive or inconclusive.

SMILES	FBPA coupling cs	Tau ThT inhib	Tau fluor counter	Sfp PPTase inh	Tau fibril FP
COc1ccc(C(=O)c2ccccc2)c(O)c1O	.	?	.	56µM	.
CC1CC=CC2C1C(=O)N(Cc1ccccc1)C2c1ccc(C(F)(F)F)cc1 (stereo not given)	.	/	/	.	/
CC(C)[C@@H](CC(=O)N[C@@H]1CCCC[C@H]1C(=O)N[C@H](CC(=O)N[C@@H](CCC(=O)O)CC(=O)O)Cc1c[nH]c2ccccc12)NC(=O)C[C@H](Cc1c[nH]c2ccccc12)NC(=O)[C@@H]1CCCC[C@H]1N	.	.	.	.	.
COc1ccc(-c2nnc(SCC(=O)Nc3cc(OC)ccc3OC)nc2-c2ccc(OC)cc2)cc1	/	?	?	/	.
CCN(C(=O)c1cc2c(s1)-c1ccccc1OC2)c1cc(Cl)ccc1OC	/	.	.	/	.
CCOC(=O)N1CCN(C2=Nc3cccc4cccc2c34)CC1	-57	?	.	.	.
O=C1CCCC2=C1C(c1ccc(Br)cc1)c1c([nH]c(=S)[nH]c1=O)N2 (stereo not given)	.	.	.	.	.
COC(=O)c1ccc(CSc2n[nH]c(C)n2)o1	.	.	.	.	.
O=C(Nc1cccc2nsnc12)c1ccc(-c2cccc(Cl)c2)o1	-40	?	.	25µM	.
Cc1ccccc1CNC(=O)C(=O)NCC(c1ccco1)S(=O)(=O)c1ccc(F)cc1 (stereo not given)	/	.	.	/	.
CCN(CC)CCNC(=O)c1ccc(NC(=O)c2ccccc2-c2ccc(C(F)(F)F)cc2)cc1	.	/	/	.	/
COc1ccccc1/C=C/C(=O)/C=C/c1ccccc1O	.	14µM	.	.	?
Cn1cc([N+](=O)[O-])c(C(=O)Nc2ccc3nc(-c4ccccc4)[nH]c3c2)n1	.	15.8µM	?	.	.
CCC(=O)N(Cc1ccco1)c1nc(C(=O)Nc2ccc(Cl)cc2)c(C)s1	.	.	.	20µM	.
COc1ccc(-c2nc(=S)[nH][nH]2)cc1	.	.	.	?	.
O=C(Nc1cccs1)Nc1cc(C(F)(F)F)ccc1Cl	/	.	6.3µM[quencher]	/	.
CCOc1cc(/C=N/NC(=O)Cn2nc([N+](=O)[O-])cc2C)ccc1OCc1ccc(F)cc1	.	.	?	45µM	?
Cc1ccc(C(=O)CSC2=C(C#N)C(c3ccco3)CC(=O)N2)c(C)c1 (stereo not given)	.	?	.	50µM	.
Cc1ccccc1-c1cncnc1NCc1cccnc1	.	/	/	79µM	/
CCSC1=N/C(=C\c2ccc(C)s2)C(=O)S1	.	?	.	?	.
COc1ccc(-c2noc(CSc3nnc(-c4ccc(Cl)cc4)n3C)n2)cc1OC	/	?	.	/	.
O=C(O)c1ncn(Cc2ccccc2)c1C(=O)O	.	.	.	50.1µM	.
O=S(=O)(Nc1cc(Sc2ncn[nH]2)c(O)c2ccccc12)c1ccccc1	-55	11µM	?	8.9µM	25µM
COc1ccc2nc(N3C(=O)CNC3=S)sc2c1	.	/	.	.	.
O=C1CC(N2CCN(c3ccc(O)cc3)CC2)C(=O)N1c1ccc2c(c1)OCO2 (stereo not given)	.	?	.	39.8µM	.
SMILES	FBPA coupling cs	Tau ThT inhib	Tau fluor counter	Sfp PPTase inh	Tau fibril FP
COc1ccccc1CNc1cncnc1	.	/	/	.	/
C=CCC(Nc1ccc(OC)cc1)C(=O)OCC (stereo not given)	.	.	.	.	.
Cc1c(Cc2ccc3c(c2)OCO3)sc(NC(=O)C2CC2)c1C(N)=O	.	/	?	20µM	?
Cc1ccc(Cl)cc1N1CCN(S(=O)(=O)c2ccc3oc(=O)c4ncn(C)c4c3c2)CC1	/	.	.	/	.
CCN(Cc1ccccc1)C(=O)CN1C(=O)COc2ccc(S(=O)(=O)N(CC)CC)cc21	/	.	.	/	.
Cc1cccc(-c2nc(SCC(=O)Nc3ccc4c(c3)OCCO4)c(-c3ccccc3)[nH]2)c1	/	.	8.9µM[quencher]	/	.
O=C(NCC1CC1)[C@H]1C[C@@H]1[C@H](NP(=O)(c1ccccc1)c1ccccc1)c1ccccc1	.	.	.	.	.
COC(=O)c1cnn(C(=O)c2cc(OC)ccc2Br)c1N	.	.	.	.	.
COc1ccc(C(=O)NNC(=O)C(Cc2ccc(O)cc2)NC(=O)c2ccccc2NC(=O)c2ccc(OC)cc2)cc1 (stereo not given)	.	.	.	22µM	.
C=CCNC(=S)N1CCN(Cc2ccc3c(c2)OCO3)CC1	.	/	/	17.8µM	/
COC(=O)NC(CC(C)=O)c1ccco1 (stereo not given)	.	.[11.5 µM]	.[11.6 µM]	.	.[11.6 µM]
COc1cc(NC(=O)c2ccco2)c(OC)cc1NC(=O)Nc1cccc(Cl)c1	.	?	12.6µM[quencher]	.	.
COC(=O)NC(/C(C(=O)OC)=C(\C)NCc1ccccc1)c1ccc(F)cc1 (stereo not given)	.	?	.[11.6 µM]	.	.[11.6 µM]
C/C(=N/O)c1ccccn1	.	.	.	40µM	.
COc1ccc(N(CC(=O)N2CCN(c3ccc(F)cc3)CC2)S(=O)(=O)c2c(C)nn(C)c2C)cc1	/	.	.	/	.
O=S(=O)(Nc1ncccn1)c1ccc(Cl)cc1	.	/	/	.	/
COc1ccc(C(=O)/C=C2\Sc3ccccc3N2C)cc1	.	?	.	.	.
COc1ccc(N2C(=O)CC(NNc3ncc(Cl)cc3Cl)C2=O)cc1 (stereo not given)	.	?	.	50µM	.
O=C(O)c1ccc(Cl)c(NC(=S)NC(=O)c2ccccc2[N+](=O)[O-])c1	.	.	.	50µM	.
O=C(O)C1CSC2(CCN(Cc3ccccc3)CC2)N1 (stereo not given)	.	.	.	50µM	.
Cc1ccc(C)c(CN2C(=O)COc3ccc(C(=O)c4ccccc4C(=O)O)cc32)c1	-35	.	.	.	.
Cn1c(NCc2c(O)ccc3ccccc23)nc2ccccc21	.	?	18µM[quencher]	.	.
